# PubChem BioAssay (NCATS)
# Inconclusive results are not listed. A call without a number means that no potency is given here. Active and inactive are the calls of the source. Calls follow the shape of the dose curve; as a rule, active = well fitted curve in the direction sought with a large enough effect; inconclusive = small, poorly fitted or top-dose-only effect, or another doubt; inactive = no such curve, though single readings can be large; an effect the other way counts as inactive or inconclusive.
# Columns and labels:
# [1] = target: DNA dC->dU-editing enzyme APOBEC-3G (Homo sapiens) (UniProt Q9HC16); test: qHTS for inhibitors of Vif-A3G interactions: Validation (AID 588379)
# Summary of the method: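 HeLa cells stably expressing Vif and A3G-eYFP, 700 cells/well, incubated overnight at 37 deg C, then exposed to compound overnight at 37 deg C. Inhibition of Vif-mediated degradation read as increased yellow fluorescence (Ex 488/Em 500-530) by laser-scanning cytometry.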
# [2] = target: Nuclear receptor subfamily 1 group I member 3 (Homo sapiens) (UniProt Q14994); test: Primary qHTS for agonist of constitutive androstane receptor (CAR) against the NCATS DSHEA and TCM libraries (AID 1794839); conditions: Potency: CAR antagonist co-added at 0.75 µM unless noted;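 also: HepG2 cells expressing human CAR with a CYP2B6 reporter plus PK11195 antagonist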
# Summary of the method: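 HepG2-CYP2B6-hCAR cells, 2,500/well, attached 5 h, then dosed with 0.75 µM PK11195 (final) for 24 h at 37 °C. Luciferase luminescence read (ONE-Glo); CellTiter-Fluor viability (Ex/Em 405/540 nm) in same wells; CITCO positive control.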
# [3] = target: Arylsulfatase A (Homo sapiens) (UniProt P15289); test: qHTS screen for enhancers of Arylsulfatase A (ASA1): LOPAC Validation Assay (AID 720538)
# Summary of the method: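 SV40-transformed fibroblasts from an MLD patient (ASA-I179S) were treated with compound for 48 h at 37 C. They were then lysed with 0.5 mM pNCS substrate (final) for 14 h at room temperature and stopped with NaOH; signal read by fluorescence (Ex 525/Em 598 nm), with increase denoting enhanced activity.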
# [4] = target: Phospholipid hydroperoxide glutathione peroxidase GPX4 (Homo sapiens) (UniProt P36969); test: Primary qHTS Assay for Inhibitors of Recombinant Selenoprotein Glutathione Peroxidase 4 (GPX4) (AID 1845192); also: series mostly up to about 50 µM; nearly all actives have a fitted effect of over 65% in size
# Summary of the method: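 GR-coupled readout: 100 nM GR, 1 mM GSH, 0.5 mM NADPH; NADPH fluorescence (ex 340/em 450 nm) read at t=0 and after 15 min RT. GPX4 200 nM, preincubated 30 min with compound; substrate 0.5 mM CHP.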
# [5] = target: Cytochrome P450 2C9 (Homo sapiens) (UniProt P11712); test: qHTS Assay for Inhibitors and Substrates of Cytochrome P450 2C9 (AID 883); also: potency is read from the fitted curve at half-maximal effect; nearly all actives have a fitted effect of over 60% in size
# Summary of the method: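 Human CYP2C9 (10nM) hydroxylated Luciferin-H (100uM, at its KM) to luciferin in 25mM KPO4. Compound was preincubated 10 min at 37C, then NADPH regeneration started a 60 min reaction at 37C. Luminescence was read after detection reagent, normalized to 57uM sulphaphenazole.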
# [6] = qHTS for compounds that reverse cellular toxicity of Amyloid beta (A-beta) peptide in yeast: LOPAC Validation Assay (AID 720559)
# Summary of the method: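 Yeast expressing toxic A-beta grown with pinned compounds at 30 C for 48 hr. Growth measured as absorbance at 600 nm; data normalized to DMSO and to an equimolar FeCl3/clioquinol mixture as positive control.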
# Chain of Arylsulfatase A (Homo sapiens) (P15289 whole entry, looked up): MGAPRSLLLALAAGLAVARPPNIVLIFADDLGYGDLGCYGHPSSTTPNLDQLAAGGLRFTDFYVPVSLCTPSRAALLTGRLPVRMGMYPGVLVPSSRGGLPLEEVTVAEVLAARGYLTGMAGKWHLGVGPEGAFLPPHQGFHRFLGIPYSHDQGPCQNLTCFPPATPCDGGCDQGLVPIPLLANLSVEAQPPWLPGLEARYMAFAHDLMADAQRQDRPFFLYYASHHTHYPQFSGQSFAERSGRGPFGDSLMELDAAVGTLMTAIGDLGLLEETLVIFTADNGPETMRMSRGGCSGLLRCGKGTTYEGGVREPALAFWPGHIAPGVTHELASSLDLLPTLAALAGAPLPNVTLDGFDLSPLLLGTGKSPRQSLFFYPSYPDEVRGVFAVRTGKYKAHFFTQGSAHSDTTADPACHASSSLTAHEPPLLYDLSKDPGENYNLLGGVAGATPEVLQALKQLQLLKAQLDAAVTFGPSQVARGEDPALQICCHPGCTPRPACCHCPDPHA
# Chain of Nuclear receptor subfamily 1 group I member 3 (Homo sapiens) (Q14994 whole entry, looked up): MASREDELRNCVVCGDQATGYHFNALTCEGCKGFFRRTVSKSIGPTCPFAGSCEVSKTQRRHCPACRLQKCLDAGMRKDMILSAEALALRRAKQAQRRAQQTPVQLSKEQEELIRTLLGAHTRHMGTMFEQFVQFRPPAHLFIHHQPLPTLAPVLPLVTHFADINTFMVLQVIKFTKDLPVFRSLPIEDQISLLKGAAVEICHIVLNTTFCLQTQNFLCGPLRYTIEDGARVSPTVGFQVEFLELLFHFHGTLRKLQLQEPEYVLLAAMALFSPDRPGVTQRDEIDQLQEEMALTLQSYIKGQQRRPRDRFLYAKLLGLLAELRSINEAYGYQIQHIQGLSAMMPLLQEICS
# Chain of DNA dC->dU-editing enzyme APOBEC-3G (Homo sapiens) (Q9HC16 whole entry, looked up): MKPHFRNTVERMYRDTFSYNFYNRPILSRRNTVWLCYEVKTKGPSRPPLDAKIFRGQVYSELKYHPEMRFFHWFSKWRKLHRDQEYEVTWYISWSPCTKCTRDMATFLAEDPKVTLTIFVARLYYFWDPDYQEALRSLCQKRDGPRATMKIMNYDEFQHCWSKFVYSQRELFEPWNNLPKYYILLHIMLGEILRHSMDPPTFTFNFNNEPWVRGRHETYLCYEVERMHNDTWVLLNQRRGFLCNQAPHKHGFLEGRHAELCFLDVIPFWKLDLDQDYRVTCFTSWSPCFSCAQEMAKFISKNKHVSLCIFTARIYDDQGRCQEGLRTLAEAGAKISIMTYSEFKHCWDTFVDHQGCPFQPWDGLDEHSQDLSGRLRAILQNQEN
# Chain of Cytochrome P450 2C9 (Homo sapiens) (P11712 whole entry, looked up): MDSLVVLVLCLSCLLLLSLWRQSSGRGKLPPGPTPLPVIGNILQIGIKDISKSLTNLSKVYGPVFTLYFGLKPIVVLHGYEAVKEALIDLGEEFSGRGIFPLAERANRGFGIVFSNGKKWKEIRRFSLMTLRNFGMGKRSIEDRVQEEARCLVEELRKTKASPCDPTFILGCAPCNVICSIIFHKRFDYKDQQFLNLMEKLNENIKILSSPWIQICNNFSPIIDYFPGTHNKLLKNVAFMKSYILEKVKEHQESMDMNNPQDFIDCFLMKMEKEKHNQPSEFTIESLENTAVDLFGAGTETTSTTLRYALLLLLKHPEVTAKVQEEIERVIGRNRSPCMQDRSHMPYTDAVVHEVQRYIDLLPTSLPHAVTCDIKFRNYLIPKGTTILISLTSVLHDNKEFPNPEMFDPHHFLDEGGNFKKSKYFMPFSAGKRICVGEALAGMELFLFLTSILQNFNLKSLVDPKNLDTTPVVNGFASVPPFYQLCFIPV
# Chain of Phospholipid hydroperoxide glutathione peroxidase GPX4 (Homo sapiens) (P36969 whole entry, looked up): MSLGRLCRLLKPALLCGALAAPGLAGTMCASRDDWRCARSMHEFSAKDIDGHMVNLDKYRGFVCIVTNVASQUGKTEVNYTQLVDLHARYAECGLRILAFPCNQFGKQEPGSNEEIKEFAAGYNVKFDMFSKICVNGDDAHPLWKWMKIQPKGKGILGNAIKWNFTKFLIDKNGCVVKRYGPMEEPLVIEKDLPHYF
smiles,measurement,setting,value
COc1cc2c(cc1O)C[C@H]1c3c(cc(OC)c(O)c3-2)CCN1C,outcome,[1],inactive
COc1cc2c(cc1O)CC1NCCc3cc(OC)c(OC)c-2c31 (stereo unspecified),Potency,[2],inactive
COc1cc(OC)c(/C=C2/C(=O)Nc3ccccc32)c(OC)c1,outcome,[3],inactive
CN1[C@@H]2CC(O)C[C@H]1[C@@H]1O[C@@H]12 (stereo partly specified),Potency,[4],inactive
S=C(S)N1CCCC1,Potency,[5],2 µM (active)
same,outcome,[6],inactive
